# Results filed as inconclusive are left out. A structure can be active in one record and inactive in another. Calls of active or inactive are those of the source. The calls were made as follows: active = hit-call score of the fitted dose curve at least 0.9, where 1 is the maximum; inconclusive = response in the unintended direction; inactive = score below 0.9.
# Molecular target: Estrogen receptor beta (Homo sapiens) (UniProt Q92731)
# Assay: OT_ER_ERbERb_0480: Odyssey Thera (OT) 8-hour HEK293T Protein-Complementation Assay for Estrogen Receptor-beta/-beta Homodimer (AID 2283357);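 also: active means signal gain over DMSO baseline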
# Summary of the method: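 Cells (HEK293T, stable ER-beta LBD PCA pair) are treated 8 hours, fixed and Draq5-stained; signal is fluorescence intensity increase relative to vehicle, fitted in the gain direction.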
# Chain of Estrogen receptor beta (Homo sapiens) (Q92731 whole entry, looked up): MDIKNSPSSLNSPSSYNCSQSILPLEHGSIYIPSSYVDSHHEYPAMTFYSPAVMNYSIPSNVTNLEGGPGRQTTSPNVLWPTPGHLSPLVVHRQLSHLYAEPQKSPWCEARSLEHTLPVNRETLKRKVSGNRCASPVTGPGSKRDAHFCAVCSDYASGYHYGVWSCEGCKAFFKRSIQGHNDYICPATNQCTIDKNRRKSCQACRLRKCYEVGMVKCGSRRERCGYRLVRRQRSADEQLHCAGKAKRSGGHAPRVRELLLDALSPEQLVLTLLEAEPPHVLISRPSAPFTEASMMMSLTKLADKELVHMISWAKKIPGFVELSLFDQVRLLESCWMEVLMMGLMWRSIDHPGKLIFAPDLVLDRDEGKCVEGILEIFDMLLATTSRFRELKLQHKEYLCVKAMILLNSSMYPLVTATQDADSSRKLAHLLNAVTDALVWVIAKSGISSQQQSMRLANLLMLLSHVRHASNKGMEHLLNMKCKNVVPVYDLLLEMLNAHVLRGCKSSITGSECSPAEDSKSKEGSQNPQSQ
Compound,AC50,outcome
C[C@]12CC[C@H](O)CC1=CC[C@@H]1[C@@H]2CC[C@]2(C)C(=O)CC[C@@H]12,3.91 µM (active),
C[C@@H]1C[C@@H]([C@H](O)CC2CC(=O)NC(=O)C2)C(=O)[C@@H](C)C1,,inactive
O=C(O)C(F)(F)C(F)(F)C(F)(F)C(F)(F)C(F)(F)C(F)(F)C(F)(F)C(F)(F)C(F)(F)C(F)(F)F,,inactive
CN(C)N=O,,inactive

# Molecular target: PGR (gene 5241) (UniProt P06401)
# Assay: NVS_NR_hPR: NovaScreen (NVS) Nuclear Receptor Binding Assay for human Progestron Receptor (PR) (AID 2283360);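 also: active means loss of bound radioligand signal versus DMSO baseline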
# Summary of the method: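 Competitive displacement of a labelled radioligand from T47D-derived receptor protein is measured in a cell-free format. Initial testing uses 25 uM in duplicate, with positive and negative controls on every plate.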
# Chain of PGR (gene 5241) (P06401 whole entry, looked up): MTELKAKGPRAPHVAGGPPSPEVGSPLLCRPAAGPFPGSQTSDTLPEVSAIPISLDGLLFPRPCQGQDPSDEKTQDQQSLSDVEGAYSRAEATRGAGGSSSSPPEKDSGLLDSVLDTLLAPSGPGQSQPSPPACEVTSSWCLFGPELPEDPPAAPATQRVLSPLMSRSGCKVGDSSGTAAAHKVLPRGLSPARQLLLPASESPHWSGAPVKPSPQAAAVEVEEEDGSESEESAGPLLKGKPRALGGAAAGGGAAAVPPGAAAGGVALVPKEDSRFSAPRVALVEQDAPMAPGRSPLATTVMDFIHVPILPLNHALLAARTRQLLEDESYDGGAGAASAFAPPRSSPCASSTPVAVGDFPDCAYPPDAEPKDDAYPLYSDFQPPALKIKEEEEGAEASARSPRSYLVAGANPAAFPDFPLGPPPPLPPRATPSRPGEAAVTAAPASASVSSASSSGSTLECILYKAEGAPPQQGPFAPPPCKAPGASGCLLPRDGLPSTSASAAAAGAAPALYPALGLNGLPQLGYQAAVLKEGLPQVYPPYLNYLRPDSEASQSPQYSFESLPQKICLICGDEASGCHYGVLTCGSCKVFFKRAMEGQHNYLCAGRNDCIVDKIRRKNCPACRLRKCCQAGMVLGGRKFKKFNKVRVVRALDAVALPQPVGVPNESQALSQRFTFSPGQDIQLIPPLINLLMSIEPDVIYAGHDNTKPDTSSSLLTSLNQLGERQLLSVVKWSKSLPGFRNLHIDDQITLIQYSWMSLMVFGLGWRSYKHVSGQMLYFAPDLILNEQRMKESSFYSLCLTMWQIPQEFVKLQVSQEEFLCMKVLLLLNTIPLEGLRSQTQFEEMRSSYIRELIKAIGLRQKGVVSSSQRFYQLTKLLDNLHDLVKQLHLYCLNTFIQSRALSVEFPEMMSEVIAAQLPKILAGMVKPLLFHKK
Compound,outcome,AC50
Nc1cccc2ccccc12,inactive,
C=CC(=O)N(C)C,inactive,
N#CCc1ccc(Cl)cc1,inactive,
COC[C@H](C)N(C(=O)CCl)c1c(C)csc1C,,8.39 µM (active)
Nc1ccc(-c2ccc(N)c(Cl)c2)cc1Cl,,41.1 µM (active)

# Molecular target: Nuclear receptor subfamily 1 group I member 2 (Homo sapiens) (UniProt O75469)
# Assay: NVS_NR_hPXR: NovaScreen (NVS) Nuclear Receptor Binding Assay for human Pregnane X Receptor (PXR) (AID 2283365);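 also: a drop in FRET signal versus DMSO baseline means the compound binds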
# Summary of the method: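 Cell-free TR-FRET binding assay with extracted human PXR protein, read 2 h after dosing. Primary screen run in duplicate at 25 uM, actives followed in concentration series; loss of signal fitted against DMSO baseline.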
# Chain of Nuclear receptor subfamily 1 group I member 2 (Homo sapiens) (O75469 whole entry, looked up): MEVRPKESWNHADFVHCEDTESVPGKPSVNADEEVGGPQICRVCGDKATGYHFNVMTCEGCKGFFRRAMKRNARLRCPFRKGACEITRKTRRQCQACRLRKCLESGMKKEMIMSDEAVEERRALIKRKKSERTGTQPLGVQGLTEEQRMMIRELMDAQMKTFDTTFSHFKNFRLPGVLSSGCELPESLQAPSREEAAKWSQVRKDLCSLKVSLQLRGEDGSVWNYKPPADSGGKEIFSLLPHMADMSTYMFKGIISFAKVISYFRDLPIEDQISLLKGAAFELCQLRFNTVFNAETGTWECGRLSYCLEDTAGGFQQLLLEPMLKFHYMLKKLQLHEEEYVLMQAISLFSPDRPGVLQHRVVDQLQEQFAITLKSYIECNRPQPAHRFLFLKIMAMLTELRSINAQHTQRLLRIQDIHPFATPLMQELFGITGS
Compound,outcome,AC50
C[C@]12CC[C@H](O)CC1=CC[C@@H]1[C@@H]2CC[C@]2(C)C(=O)CC[C@@H]12,inactive,
C[C@@H]1C[C@@H]([C@H](O)CC2CC(=O)NC(=O)C2)C(=O)[C@@H](C)C1,inactive,
CC1(C)CCC(Cc2ccc(Cl)cc2)C1(O)Cn1cncn1 (stereo not drawn),inactive,
O=C(Nc1ccc2[nH]ccc2c1)c1cc2cc(F)ccc2n1Cc1cccc(F)c1,inactive,
CCC[CH2][Sn]([CH2]CCC)([CH2]CCC)[O]C(=O)c1ccccc1,,14.6 µM (active)
C1CCC(NC2CCCCC2)CC1,inactive,
Cc1ccccc1N,inactive,

# Molecular target: guinea pig Sigma Receptor, Non-selective Binding, SIGMAR1 (gene 100135589) (UniProt Q60492)
# Assay: NVS_OR_gSIGMA_NonSelective: NovaScreen (NVS) Nuclear Receptor Binding Assay for guinea pig Sigma Receptor, Non-selective Binding (AID 2283367)
# Experimental: NVS_OR_gSIGMA_NonSelective is a biochemical, single-readout assay that uses extracted gene-proteins from Guinea pig brain membranes in a tissue-based cell-free assay. Measurements were taken 1 hour after chemical dosing in a 48-well plate.NVS_OR_gSIGMA_NonSelective is one of one assay component(s) measured or calculated from the NVS_OR_gSIGMA_NonSelective assay. It is designed to make measurements of radioligand binding, a form of binding reporter, as detected with scintillation counting signals by Filter-based radiodetection technology.Data from the assay component NVS_OR_gSIGMA_NonSelective was analyzed into 1 assay endpoint. This assay endpoint, NVS_OR_gSIGMA_NonSelective, was analyzed in the positive analysis fitting direction relative to DMSO as the negative control and baseline of activity. Using a type of binding reporter, loss-of-signal activity can be used to understand changes in the binding as they relate to the gene Sigmar1. Furthermore, this assay endpoint can be referred to as a primary readout, because the performed assay has only produced 1 assay endpoint. To generalize the intended target to other relatable targets, this assay endpoint is annotated to the misc protein intended target family, where the subfamily is chaperone.
# Binding assays used specific radioligands (tritiated, iodinated) with non-radioactive competitive displacement ligands in agonist or antagonist protocols (as indicated) and various reference compounds and inhibitors to titrate specific binding to receptors and transporters. Most enzyme assays (CYPs, kinases, phosphatases, proteases, HDACs) used recombinant protein and specific substrates (fluorescence mostly, some colorimetric and radioactive) and inhibitors, followed by a biochemical separation of substrate and product. All assays for the biochemical HTS were initially run in duplicate at a single concentration (10 uM for CYP450 assays and 25 uM for all others). […] Each assay was run with positive and negative controls, and concurrent controls on every plate. The follow-up (secondary) screen tested active chemical-pairs in concentration series, as well as a few additional assays not tested in the primary screen, some selected negative inactives, and several cases re-run in the concentration series for confirmatory purposes.
# Chain of guinea pig Sigma Receptor, Non-selective Binding, SIGMAR1 (gene 100135589) (Q60492 whole entry, looked up): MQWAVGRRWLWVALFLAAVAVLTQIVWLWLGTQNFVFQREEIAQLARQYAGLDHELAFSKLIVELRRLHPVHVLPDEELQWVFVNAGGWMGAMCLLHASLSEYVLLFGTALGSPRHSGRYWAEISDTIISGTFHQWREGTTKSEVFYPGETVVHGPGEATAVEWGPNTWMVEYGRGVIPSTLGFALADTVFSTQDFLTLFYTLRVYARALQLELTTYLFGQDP
Compound,outcome,AC50
Nc1cccc2ccccc12,inactive,
C(=NC1CCCCC1)=NC1CCCCC1,,30.8 µM (active)
CCOC(=O)/C=C(C)/C=C/C[C@@H](C)CCCC(C)C,,11 µM (active)
NC(=S)Nc1ccccc1,,33 µM (active)
Nc1ccc(-c2ccc(N)c(Cl)c2)cc1Cl,,32.5 µM (active)

# Molecular target: Peroxisome proliferator-activated receptor gamma (Homo sapiens) (UniProt P37231)
# Assay: NVS_NR_hPPARg: NovaScreen (NVS) Nuclear Receptor Binding Assay for human Peroxisome Proliferator-activated Receptor gamma (PPARg) (AID 2283370)
# Summary of the method: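 Cell-free fluorescence polarization binding to human PPARg protein, read 2 h after dosing. Primary screen in duplicate at 25 uM, actives followed in concentration series; loss of signal relative to DMSO scored.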
# Chain of Peroxisome proliferator-activated receptor gamma (Homo sapiens) (P37231 whole entry, looked up): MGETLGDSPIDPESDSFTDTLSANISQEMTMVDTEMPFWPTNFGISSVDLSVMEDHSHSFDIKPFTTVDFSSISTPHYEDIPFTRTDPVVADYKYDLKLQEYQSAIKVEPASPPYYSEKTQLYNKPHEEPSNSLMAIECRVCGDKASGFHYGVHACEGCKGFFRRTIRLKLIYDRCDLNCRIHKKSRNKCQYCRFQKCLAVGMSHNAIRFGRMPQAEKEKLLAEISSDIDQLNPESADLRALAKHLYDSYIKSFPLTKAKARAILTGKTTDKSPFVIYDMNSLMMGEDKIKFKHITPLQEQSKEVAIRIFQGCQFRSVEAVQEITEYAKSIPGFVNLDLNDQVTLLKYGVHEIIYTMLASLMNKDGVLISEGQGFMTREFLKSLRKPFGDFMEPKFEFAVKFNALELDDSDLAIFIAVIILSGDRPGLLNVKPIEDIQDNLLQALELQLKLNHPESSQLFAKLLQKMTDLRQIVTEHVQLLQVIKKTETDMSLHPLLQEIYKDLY
Compound,outcome,AC50
CC(C)(OO)c1ccccc1,inactive,
O=C(NCO)NCO,,25 µM (active)
O=C(O)C(F)(F)C(F)(F)C(F)(F)C(F)(F)C(F)(F)C(F)(F)C(F)(F)C(F)(F)C(F)(F)C(F)(F)F,,6.31 µM (active)
O=C1C(Cl)=C(Cl)C(=O)c2ccccc21,inactive,
CCC[CH2][Sn]([CH2]CCC)([CH2]CCC)[O]C(=O)c1ccccc1,inactive,1.83 µM (active)
CCC[CH2][Sn]([Cl])([Cl])[Cl],inactive,
O=C/C=C/c1ccccc1,inactive,
CN(C)N=O,inactive,

# Molecular target: human Dopamine Transporter (DAT), SLC6A3 (gene 6531) (UniProt Q01959)
# Assay: NVS_TR_hDAT: NovaScreen (NVS) Transporter Assay for human Dopamine Transporter (DAT) (AID 2283374);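 also: activity means loss of bound radioligand signal relative to DMSO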
# Summary of the method: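 Test chemicals were first screened in duplicate at 25 uM, with actives retested as concentration series. Displacement of a specific radioligand from cell-free human dopamine transporter was measured after 1 h by filtration and scintillation counting.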
# Chain of human Dopamine Transporter (DAT), SLC6A3 (gene 6531) (Q01959 whole entry, looked up): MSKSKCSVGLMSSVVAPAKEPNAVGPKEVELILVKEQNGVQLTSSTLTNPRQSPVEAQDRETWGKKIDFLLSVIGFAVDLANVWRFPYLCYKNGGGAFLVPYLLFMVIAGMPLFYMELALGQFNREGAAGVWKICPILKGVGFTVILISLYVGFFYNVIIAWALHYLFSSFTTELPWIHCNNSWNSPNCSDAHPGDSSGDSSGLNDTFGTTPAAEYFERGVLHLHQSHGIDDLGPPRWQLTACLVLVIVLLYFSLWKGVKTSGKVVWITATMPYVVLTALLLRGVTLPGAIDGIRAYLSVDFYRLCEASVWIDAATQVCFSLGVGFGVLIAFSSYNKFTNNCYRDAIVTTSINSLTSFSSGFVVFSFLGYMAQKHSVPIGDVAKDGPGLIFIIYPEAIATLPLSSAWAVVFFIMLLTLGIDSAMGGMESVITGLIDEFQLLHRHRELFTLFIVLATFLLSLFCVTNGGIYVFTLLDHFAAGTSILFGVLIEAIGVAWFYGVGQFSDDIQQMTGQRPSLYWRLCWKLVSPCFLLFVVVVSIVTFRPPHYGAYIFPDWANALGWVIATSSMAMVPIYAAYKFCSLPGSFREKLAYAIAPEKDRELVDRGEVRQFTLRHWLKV
row,Compound,AC50
1,Nc1ccc(Cl)cc1C(=O)c1ccccc1,1.73 µM (active)
2,O=Cc1cccc(Oc2ccccc2)c1,5.52 µM (active)
3,Nc1ccc(-c2ccc(N)c(Cl)c2)cc1Cl,1.63 µM (active)

# Reference: PubChem BioAssay (EPA / NIEHS)
